From PubChem BioAssay AID2553 (Johns Hopkins Ion Channel Center, 2010)
About 3,300 (1.1%) of roughly 310,000 compounds were called active.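 How the source made its calls: active means B-score under library mean minus 3 SD, initial fluorescence not abnormally high, positive integrated signal ratio; inactive means the rest.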 Many of the other results were omitted from the sample, so actives are more common in it than they were.

target: Short transient receptor potential channel 6 (Mus musculus) (UniProt Q61143); assay: mouse TRPC6 channel inhibitors, primary screen, cell-based, HEK293, membrane potential dye (AID 2553); conditions: ACh-evoked depolarization, at 10 µM; active compounds read low;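 on B-score: B-score derived from integrated fluorescence ratio over the kinetic read; more negative B-score means stronger inhibition of depolarization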
Sequence (Q61143 whole entry, looked up): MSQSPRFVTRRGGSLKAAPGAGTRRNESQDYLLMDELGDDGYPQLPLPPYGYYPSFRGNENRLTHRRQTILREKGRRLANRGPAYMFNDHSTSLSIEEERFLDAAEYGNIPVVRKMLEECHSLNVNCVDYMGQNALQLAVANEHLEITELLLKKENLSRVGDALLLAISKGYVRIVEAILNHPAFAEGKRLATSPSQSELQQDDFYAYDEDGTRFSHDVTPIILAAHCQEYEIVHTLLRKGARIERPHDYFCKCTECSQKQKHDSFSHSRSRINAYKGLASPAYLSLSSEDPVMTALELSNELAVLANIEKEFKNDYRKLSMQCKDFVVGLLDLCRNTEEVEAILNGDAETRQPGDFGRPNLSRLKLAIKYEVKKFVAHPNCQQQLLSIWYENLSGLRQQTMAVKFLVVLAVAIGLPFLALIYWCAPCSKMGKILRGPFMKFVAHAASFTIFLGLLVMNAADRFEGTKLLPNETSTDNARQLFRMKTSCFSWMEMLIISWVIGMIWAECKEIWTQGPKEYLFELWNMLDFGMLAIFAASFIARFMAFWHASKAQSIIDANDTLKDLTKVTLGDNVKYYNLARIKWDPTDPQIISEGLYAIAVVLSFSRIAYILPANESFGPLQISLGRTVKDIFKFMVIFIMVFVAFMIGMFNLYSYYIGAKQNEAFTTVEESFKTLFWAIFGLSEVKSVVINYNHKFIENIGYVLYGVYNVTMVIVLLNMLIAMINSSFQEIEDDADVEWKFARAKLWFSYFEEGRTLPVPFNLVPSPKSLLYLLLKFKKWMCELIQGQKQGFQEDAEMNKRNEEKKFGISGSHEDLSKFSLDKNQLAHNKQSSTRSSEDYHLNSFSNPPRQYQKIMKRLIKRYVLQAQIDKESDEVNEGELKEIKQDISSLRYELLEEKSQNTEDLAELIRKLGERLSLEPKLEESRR

| Structure (SMILES) | B-score |
| --- | --- |
| CCOC(=O)N1CCN(CCC(=O)Nc2cc(OC)ccc2OC)CC1 | inactive |
| O=C(NCCc1ccccc1)c1ccc2c(c1)N(Cc1ccccc1)CCS2 | inactive |
| COCC(=O)Nc1cc(C(=O)OC)cc(C(=O)OC)c1 | inactive |
| CCCc1cc(=O)oc2c(C)c(OCC(=O)N3CCC(C(=O)O)CC3)ccc12 | inactive |
| O=C1c2ccccc2C(=O)c2c1cccc2N1CCN(C/C=C/c2ccccc2)CC1 | inactive |
| CCC(C)(C)NC(=O)C(c1ccc(OC)cc1)N(C(=O)CCC(=O)Nc1cc(C)on1)c1ccc(OC)cc1OC (configuration not stated) | inactive |
| CN(C)c1cc(N)c2ccccc2n1 (tested in a mixture with another compound) | -9.26 (active) |
| CC1CN(C(=O)c2cc(COc3c(F)cccc3F)on2)CCN1C (configuration not stated) | inactive |
| CCOc1ccccc1N1CCN(C(=O)c2ccc3[nH]c(C)c(C)c3c2)CC1 | inactive |
| O=C(C[n+]1ccc2c(c1)nnn2-c1ccccc1)c1ccc(Cl)cc1 | -5.81 (active) |
| CCC(C)(C)c1ccc(OCC(=O)N(C)C)c(C(C)(C)CC)c1 | inactive |
| O=C(NCCc1c[nH]c2ccccc12)C1CCN(Cc2ccc(Br)cc2)CC1 | -5.11 (active) |
| CC(=O)Nc1ccc(NC(=O)CN2CCCC(C)C2)c(Cl)c1 (configuration not stated) | -5.66 (active) |
| COc1cccc(CC(=O)N2CCCC(CCC(=O)N3CCN(c4ccccn4)CC3)C2)c1 (configuration not stated) | inactive |
| N=c1c2c3c(sc2ncn1N)CCCC3 | inactive |
| COc1ccc(C(=O)N/N=c2\oc3ccccc3cc2C(N)=O)cc1 | inactive |

| Structure (SMILES) | B-score |
| --- | --- |
| COc1cccc2c1OCC(CN1CCN(C3CCCCC3)C(CCO)C1)=C2 (configuration not stated) | inactive |
| C=C(C)c1cccc(C(C)(C)NC(=O)N2CCN(c3ncccn3)CC2)c1 | inactive |
| COc1cc(CNC2CCCCC2)c(Br)cc1OC1CCCC1 | inactive |
| CCOC(=O)N1CCC(N2Cc3cccc(C(=O)Nc4ccc(S(=O)(=O)N(CC)CC)cc4)c3C2=O)CC1 | inactive |
| CCOC(=O)c1cc2c(n(-c3ccc(C)cc3)c1=O)CCCC2=O | inactive |
| NS(=O)(=O)c1ccc(CCNC(=O)CCCn2c(SCC(=O)N3CCCC3)nc3ccsc3c2=O)cc1 | inactive |
| Cc1ccc(NC(=O)[C@H](Cc2ccccc2)NC(=O)C2CCNCC2)cc1 | inactive |
| CCC(=O)c1ccc(N2CCN(C(=O)c3cc([N+](=O)[O-])ccc3F)CC2)c(F)c1 | inactive |
| Cc1c(-c2ccccc2)n[nH]c1C(=O)N=Nc1c(O)[nH]c2ccccc12 | inactive |
| CCOC(=O)c1c(/N=C/c2cc(C)ccc2O)sc2c1CCC2 | inactive |
| CCc1ccc(-c2cc(C(=O)NN3CCN(C)CC3)c3ccccc3n2)cc1 | -5.25 (active) |
| O=S(=O)(Nc1cccc(Oc2ccc(Cl)cc2)n1)c1ccc(F)cc1 | inactive |
| CC(NC(=O)CCC(=O)N1CCN(S(=O)(=O)c2ccc(Cl)cc2)CC1)c1ccccc1 (configuration not stated) | inactive |
| Cc1ccc(C(=O)Oc2ccc(C(=S)N3CCOCC3)cc2)cc1 | inactive |
| CCCC(=O)C1CCN(Cc2ccccc2)CC1 | inactive |
| CC(C)c1ccc(OCC(O)Cn2cnc3ccccc32)cc1 (configuration not stated) | -9.55 (active) |
